ATXN2 expr inh: Primary qHTS for Inhibitors of ATXN expression. HEK-293 ATXN2-luciferase reporter, luminescence, 24 h. Potency, µM (titrated, usually from 57 µM), for inactives: at the highest dose activity change, negative = inhibition, hits mostly inhibitors. actives 0.72% (n = 360,000); further: on the % scale 0 is the no-effect control and ±100 the full control effect; nearly all actives have a fitted effect of over 55% in size
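qHTS (up to 57 uM final) was run with 24 h compound exposure of reporter cells at 37 °C. Each well was multiplexed: SteadyGlo luminescence measured ATXN2-luciferase expression after a fluorogenic Gly-Phe-AFC viability readout (25 uM final).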
TGFb SMAD3 inh: qHTS for Inhibitors of TGF-b; HepG2 CAGA-GFP TGF-b/SMAD3 reporter, GFP fluorescence, 18 h; TGF-beta stimulated, 500 pg/mL final; Potency, µM (series often up to 46.1 µM), without a hit: at the top dose activity, negative = inhibition, hits mostly inhibitors; actives 1.2% (n = 410,000); AID 588855, 2011; further: on the % scale 0 is the no-effect control and ±100 the full control effect; nearly all actives have a fitted effect of over 65% in size
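First, reporter cells (HEPG2 CAGA-GFP) rested 2 h at 37 degrees C. Next, compounds were pinned in and TGF-beta added to 500 pg/mL final. After 18 h, GFP was imaged per cell and summed per well.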
TDP1 cell noCPT: qHTS for Inhibitors of human tyrosyl-DNA phosphodiesterase 1 (TDP1): qHTS in cells in absence of CPT; DT40 Tdp1-/- hTDP1 cells, no CPT, ATP luminescence, 48 h; actives 15% (n = 420,000); Potency, µM (doses to about 46.2 µM), without a hit: at the top dose activity change, negative = growth inhibition, usual class: inhibitors; further: on the % scale 0 is the no-effect control and ±100 the full control effect; nearly all actives have a fitted effect of over 55% in size
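Stably hTDP1-transfected Tdp1-null chicken DT40 cells were treated with library compounds minus camptothecin and grown for at least 48 hr at 37 °C, after which cellular ATP was quantified by luminescence.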
HepG2 viability: qHTS for Inhibitors of TGF-b: Cytotox Counterscreen | HepG2 CAGA-GFP viability, ATP luminescence, 18 h | Potency, µM (titrated, usually from 46.1 µM), without a hit: top-dose activity change, negative = cytotoxicity, most hits filed as cytotoxic | actives 0.76% (n = 410,000)
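CellTiter-Glo luminescence gave cytotoxicity after 18 hours at 37 degrees C. The cells were HepG2 CAGA-GFP in 1% FBS DMEM, stimulated with 500 pg/mL TGF-beta after compound addition. %Activity was normalised to no-cell wells (complete cell-killing) and DMSO (no toxicity), and curves were fitted and classified.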
ATXN viability: Viability Counterscreen for Primary qHTS for Inhibitors of ATXN expression; S2 cells (HEK-293 line with an ATXN2-luciferase reporter) viability, CellTiter-Fluor protease fluorescence, 24 h; Potency, µM (highest dose often 56.7 µM), hits mostly cytotoxic; actives 0.49% (n = 400,000); AID 651635, 2014; further: nearly all actives have a fitted effect of over 40% in size
TDP1 cell CPT: qHTS for Inhibitors of human tyrosyl-DNA phosphodiesterase 1 (TDP1): qHTS in cells in presence of CPT. chicken DT40 Tdp1-/-;hTDP1 cells + 20 nM CPT, ATP luminescence, 48 h. Potency, µM (titrated, usually from 46.2 µM), for the others: at the highest dose activity change, negative = growth inhibition, usual class: inhibitors. actives 12% (n = 420,000). AID 686979, 2013; further: on the % scale 0 is the no-effect control and ±100 the full control effect; nearly all actives have a fitted effect of over 55% in size
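Cell growth measured by CellTiter-Glo luminescence after a minimum 48 h, 37 C compound exposure with 20 nM CPT in Tdp1-knockout DT40 cells stably expressing hTDP1, seeded 400/well; qHTS titration format.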
Active calls of the source: *; i = inactive; ? = inconclusive; / = no result shown; [ ] = another dose, or the depositor's remark. The list is not random: actives were taken first. Their share in the collection is about 17%. The call rests on the fitted dose curve; in most records, active means well fitted curve in the direction sought with a large enough effect; inconclusive means small, poorly fitted or top-dose-only effect, or another doubt; inactive means no such curve, though single readings can be large; an effect the other way counts as inactive or inconclusive. Potency means the concentration at half of the fitted maximal effect.

SMILES	ATXN2 expr inh	TGFb SMAD3 inh	TDP1 cell noCPT	HepG2 viability	ATXN viability	TDP1 cell CPT
Cc1ccccc1Cn1c(CN2CCC(C(=O)NCCN(C)C)CC2)cc2ccccc21	/	13µM*	4.1µM*	10µM*	/	3.3µM*
Cc1ccc(OCc2n[nH]c(=S)n2Cc2ccccc2)cc1	-3%	0%	-12%	-3%	i	-2%
Fc1ccc(C(c2ccc(F)cc2)N2CCN(C/C=C/c3ccccc3)CC2)cc1	-20%	?	23µM*	6.3µM*	?	3.7µM*
CC(C)COC(=O)NCCOC(=O)Nc1cccc(Cl)c1	-15%	-14%	16µM*	-31%	i	16µM*
O=C(Nc1ccc2nc(SCC(=O)N3CCOCC3)sc2c1)c1cccc(Br)c1	/	0%	8.2µM*	-39%	/	13µM*
CC1(c2nnc(Cc3ccccc3)o2)CC(c2ccncc2)=NO1 (centres undefined)	9%	-7%	-2%	-6%	i	9%
C=CCOc1ccccc1CNCCc1ccc(S(N)(=O)=O)cc1	-9%	18%	-19%	-7%	i	-19%
COc1ccc(-c2c(-c3ccsc3)oc3ccc(N4CCOCC4)cc23)cc1	5%	-23%	16µM*	-5%	i	?
CCOc1ccc(NC(=O)CC2C(=O)N(c3ccccc3)C(=O)N2Cc2ccc3c(c2)OCO3)cc1 (centres undefined)	13%	-28%	?	-25%	?	?
COc1ccc(Cn2ccnc2SCC(=O)Nc2ccc(F)cc2F)cc1	/	-6%	23µM*	-16%	i	?
CCCN1CCN(CCCNC(=O)C(CC)n2nc(C)c3sc4ccccc4c3c2=O)CC1 (centres undefined)	-5%	-11%	2%	-17%	i	-26%
O=C(/C=C/c1cccs1)c1ccc(NC(=O)c2ccccc2F)cc1	20%	0%	12µM*	-15%	i	-23%
NCC(O)(c1ccc(Cl)cc1)c1ccc(Cl)cc1	/	?	10µM*	-100%	?	16µM*
Cc1cc(C(=O)NC2CCCc3c2cnn3-c2ccc(C(C)(C)C)cc2)n[nH]1 (centres undefined)	/	-20%	12µM*	-44%	?	21µM*
Cc1noc(C)c1CSCC(=O)N1CCN(c2ccc(F)cc2)CC1	-18%	-11%	18µM*	-7%	i	?
c1ccc2c(NC3CCNCC3)nc(-c3ccoc3)nc2c1	/	/	-3%	/	/	-3%
O=C(CN1C(=O)CSc2ccc(S(=O)(=O)N3CCOCC3)cc21)NCCc1ccccc1	/	-3%	-8%	-7%	i	4%
CN(C)S(=O)(=O)c1ccc(N2CCCC2)c(C(=O)N2CCC(C(N)=O)CC2)c1	-8%	1%	-4%	-2%	i	-5%
O=C(NCc1cccnc1)c1cc(C2CCCN(C(=O)c3cccs3)C2)on1 (centres undefined)	-6%	4%	?	-18%	i	?
CN(CC(=O)Nc1cccc(S(=O)(=O)NC2=NCCC2)c1)Cc1ccccc1Cl	3%	4%	-9%	-12%	i	-19%
O=C(CSc1nccn1Cc1ccc(F)cc1)Nc1nc2ccccc2s1	?	?	23µM*	-20%	i	18µM*
Cc1ccc(C)c(Nc2nc3c(S(=O)(=O)c4ccc(C(C)C)cc4)nnn3c3ccsc23)c1	/	-14%	21µM*	-19%	/	15µM*
O=C(Nc1ccc(N2CCCC2)cc1)c1cc(Br)ccc1Cl	-24%	-12%	4.6µM*	-13%	?	3.7µM*
O=C(NCc1cccnc1)c1cc(C2CCCN(C(=O)c3ccccn3)C2)on1 (centres undefined)	-1%	4%	-14%	-15%	i	-20%

Screening results: PubChem BioAssay, National Center for Advancing Translational Sciences (NCATS)
